Results from PubChem BioAssay AID1851 (National Center for Advancing Translational Sciences (NCATS), 2009).
Values joined by “and” are separate entries in the source; they are usually repeats but may differ in a detail not shown here. Equal values may be shown once. The campaign covered roughly 16,000 compounds. About 4,000 (25%) were called active. Roughly 26% stayed inconclusive and do not appear here. The call rests on the fitted dose curve; in most records, active means well fitted curve in the direction sought with a large enough effect; inconclusive means small, poorly fitted or top-dose-only effect, or effect the other way; inactive means no such curve, though single readings can be large or run the other way. These entries were drawn from the full list. Some structures have more than one record in an assay (separate samples or runs), and their calls can disagree.

biological target: Cytochrome P450 2C9 (Homo sapiens) (UniProt P11712); experiment: Cytochrome panel assay with activity outcomes; settings: recombinant CYP, pro-luciferin dealkylation, luminescence, p450-cyp2c9; series mostly up to 57.1 µM; activity, negative = inhibition: at the top concentration
Protocol: The P450 gene superfamily is involved in the metabolism and clearance of xenobiotics. This assay used various human CYP P450 isozymes to measure the dealkylation of various pro-luciferin substrates to luciferin. The luciferin is then measured by luminescence after the addition of a luciferase detection reagent. Pro-luciferin substrate concentration in the assay was equal to its KM for its CYP P450 isozyme. Inhibitors and some substrates limit the production of luciferin, and decrease measured luminescence.
NCGC Assay Protocol Summary:
1, Reagent, 2 uL, Isozyme and Pro-Luciferin
2, Library compounds, 23 nl, 40 uM to 0.24 nM dilution series
3, Controls, 23 nl, Isozyme specific inhibitor
4, Reagent, 2 uL, NADPH regeneration solution
5, Incubation time, 60 min, Isozyme specific temperature
6, Reagent, 4ul, Detection reagent
7, Incubation time, 20 min, Isozyme specific temperature
8, Detection, 1 sec, ViewLux luminescent read
The luciferase-based P450-GloTM Screening Systems were obtained from Promega (Madison, WI) for CYP 1A2 (V9770), CYP 2C9 (V9790), CYP2 C19 (V9880), CYP 2D6 (V9890), and CYP 3A4 Luciferin-PPXE (V9910) and were adapted for 1,536-well microplates and an automated protocol. The control compounds furafylline for 1A2 (F124), sulfaphenazole for CYP 2C9 (S0758), ketoconazole for CYP 2C19 (K1003), quinidine for 2D6 (Q3625), and ketoconazole for 3A4 (K1003) were purchased from Sigma Aldrich (St. Louis, MO). Recombinant P450 enzymes were obtained from baculovirus constructs expressed in insect cells (BD/Gentest).
Medium-binding white solid Kalypsys plates used. Mixtures kept on ice. 1A2: 10 nM 1A2, 100 uM Luc-ME, 100 mM KPO4; 2C9: 10 nM 2C9, 100 uM Luc-H, 25 mM KPO4; 2C19: 5 nM 2C19, 10 uM Luc-H EGE, 50 mM KPO4; 2D6: 5 nM 2D6, 30 uM Luc-ME EGE, 100 mM KPO4; 3A4: 10 nM, 25 uM Luc-PPXE. All amounts are reflected in their final concentration, working concentration is 2x.
NADPH regeneration solution: 1.3 mM NADP+, 3.3 mM glucose-6-phosphate, 3.3 mM MgCl2, 0.4 U/mL glucose-6-phosphate dehydrogenase for all isozymes, 200 mM KPO4 for 3A4. Mixture prepared at RT but kept on ice during automated run.
RT incubation in auxilliary plate hotel for 1A2, 2D6, and 3A4; 37C for 2C9 and 2C19.
Keywords: P450, CYP1A2, CYP2C19, CYP2C9, CYP2D6, CYP3A4, Luciferase, MLSMR, MLSCN, NIH Roadmap, qHTS, NCGC
On the % scale 0 is the no-effect control and ±100 the full control effect.

Chain of Cytochrome P450 2C9 (Homo sapiens) (P11712 whole entry, looked up): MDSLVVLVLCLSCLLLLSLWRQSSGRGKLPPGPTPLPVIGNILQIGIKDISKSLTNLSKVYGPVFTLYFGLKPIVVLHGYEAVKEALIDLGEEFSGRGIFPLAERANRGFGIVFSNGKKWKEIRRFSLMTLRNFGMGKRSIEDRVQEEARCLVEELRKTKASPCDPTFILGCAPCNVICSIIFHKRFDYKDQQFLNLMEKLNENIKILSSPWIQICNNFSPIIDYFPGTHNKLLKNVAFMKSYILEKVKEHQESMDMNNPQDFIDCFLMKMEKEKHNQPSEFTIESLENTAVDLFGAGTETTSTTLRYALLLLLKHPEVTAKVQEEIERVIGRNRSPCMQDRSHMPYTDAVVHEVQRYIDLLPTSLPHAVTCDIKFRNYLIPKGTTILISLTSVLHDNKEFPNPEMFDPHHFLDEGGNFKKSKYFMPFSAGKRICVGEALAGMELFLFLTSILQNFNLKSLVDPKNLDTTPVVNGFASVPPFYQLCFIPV

activity, negative = inhibition, inactive:
CCOC(=O)N1CCN(C(=O)c2ccc3c(=O)n(-c4ccc(OC)cc4)c(=S)[nH]c3c2)CC1 -21.8%
Cc1ccc(CC(=O)N2CC(C)OC(C)C2)cc1 (centres undefined) 6.48%
COc1ccccc1N1CCN(CCn2c(=O)[nH]c3c([nH]c4ccccc43)c2=O)CC1 -9.66%
COc1ccc(-n2c(=O)c(-c3cn(C)c4ccccc34)nc3cnc(OC)nc32)cc1 -6.46%
COc1cccc([C@@H]2Oc3ccc(OC)cc3C(=O)[C@H]2O)c1 -9.12% [at 11.4 µM]
COc1cccc([C@H]2Oc3ccc(OC)cc3/C(=N\O[C@@H]3O[C@H](COC(C)=O)[C@H](OC(C)=O)[C@H](OC(C)=O)[C@H]3OC(C)=O)[C@@H]2O)c1 -12.6% [at 11.4 µM]
CC(=O)NCCNc1ccnc(-c2ccccc2C)n1 7.25% [at 2.29 µM]
FC(F)(F)c1nnc2c(Sc3ccc(Cl)cc3)nc3ccccc3n12 -15.9%
O=P(Cc1cc[n+]([O-])cc1)(c1ccccc1)c1ccccc1 -6.5%
O=c1c(-c2ccc(F)c(F)c2)nc2cncnc2n1C1CC1 12.8%
CCN1CCN(c2nc(-c3ccccn3)nc3ccccc23)CC1 -23.3%
CC(C)C(O)(C#CCN1CCCC1)c1ccccc1 (centres undefined) -10.7%
O=C(O)c1ccccc1C(=O)NCc1ccc(F)cc1 -12.1%
CCOc1cccc(CNCCNC(=O)c2nonc2N)c1 -17%
Cc1nn(CCc2n[nH]c(=S)n2-c2ccc(F)c(Cl)c2)c(C)c1[N+](=O)[O-] -22%
O=c1oc2c(Cl)cc(Cl)cc2cc1-c1nnc(Nc2ccccc2F)s1 25%
Cn1c(=NC(=O)CCl)sc2ccccc21 7.79%
COc1ccc(-n2c(=O)c(-c3cc(F)cc(F)c3)nc3cnc(N4CCNCC4)nc32)cc1 -19.9%
CC(C)[C@@H](OCc1ccccc1)[C@H](C)/C=N\O[C@@H](C)c1cn([C@H](CO)Cc2ccccc2)nn1 -21.6% [at 11.4 µM] and -25.5% [at 11.4 µM]
Cn1c(=O)c2c(nc(NCCNc3nc4c(c(=O)n(C)c(=O)n4C)n3C)n2C)n(C)c1=O 3.94% [at 11.4 µM]
COc1ccccc1CNc1ncnc2ccc(-c3cccnc3)cc12 6.62% [at 2.29 µM]
O=C(c1cc(C(F)(F)F)cc(C(F)(F)F)c1)N1CCC2(CCCN(Cc3nccs3)C2)CC1 29.9%
COc1ccccc1-c1nccc(NCc2cccnc2)n1 -15.5% [at 2.29 µM]
CCNC(=S)N1CC(C)OC(C)C1 (centres undefined) -4.79%
CC(C)=CCC/C(C)=C/CO/N=C1/[C@H]2O[C@@H]2[C@@H](O)[C@H]2[C@H]1CCn1c(=O)n(-c3ccccc3)c(=O)n12 6.87% [at 11.4 µM]
C/C(=N/O)c1ccc2cc(Br)c3ccccc3c2c1 -8.36% [at 11.4 µM]
CCOC(=O)N1CCN(C(=O)c2ccc(NC(C)=O)cc2)CC1 -29.4%
O=C1CCCC=C1[C@H](O)c1ccc([N+](=O)[O-])cc1 -18.1% [at 11.4 µM]
CCOC(=O)N/N=C/c1ccccc1F -7.31%
CC(C)(C)NC[C@H](O)c1cc(O)cc(O)c1 -0.81% [at 25.6 µM]
CN(C)C(=O)c1ccc(-c2ccc3ncnc(NCc4cccs4)c3c2)cc1 8.22% [at 2.29 µM]
Cn1cc(C(=O)N/N=C/C(Br)=C\c2ccccc2)ccc1=O -26%
CC(=O)N1CCC2(CC1)CN(C(=O)Nc1cccc(C#N)c1)C2 -2.07%
O=P(O)(CCP(=O)(O)c1ccccc1)c1ccccc1 2.87% [at 11.4 µM]
CN1CCN([C@@H]2Cc3ccccc3Sc3ccc(Cl)cc32)CC1 -20.1%
COc1ccc(CNc2ncnc3ccc(-c4ccc(C(=O)N(C)C)cc4)cc23)c(OC)c1 1.99% [at 2.29 µM]
Clc1ccc(-c2noc(CN3CCCCC3)n2)cc1 -0.0394% [at 11.4 µM]
CCN(CC(=O)O)CC(=O)O 8.87% [at 11.4 µM]
CN(C)CCNc1nc2c(c(=O)n(C)c(=O)n2C)n1C 4.45% [at 11.4 µM]
O=C1[C@@H]2[C@H]3[C@H](O)[C@H](O)C/C(=N/OCc4ccccc4)[C@@H]3CC[C@H]2C(=O)N1c1ccc(F)cc1F 12.2% [at 11.4 µM]
Cc1cccc(CNc2ccnc(-c3ccoc3)n2)c1 -14.6% [at 2.29 µM]
Cc1cc(C)c(NC(=O)C2CCCN2C)c(C)c1 (centres undefined) 1.9%
Cc1ccccc1NC(=O)OCc1cn(-c2ccc(Cl)cc2)nn1 -27.3%
Cc1nc2ncnn2c(C)c1CCC(=O)NCc1ccco1 15.9%
COc1ccc(-c2cc(C(=O)Nc3cnn(Cc4ccccc4C)c3)no2)cc1OC -8.16%
CC1(C)CC2(CCO1)OC(=O)CC2C(=O)NCCc1ccccc1 (centres undefined) -10.6%
CN(c1ccc(C(=O)NCc2ccccn2)cc1)S(C)(=O)=O 4.78%
COCCNC(=O)COc1ccc(OCCNC[C@@H](O)COc2ccccc2)cc1 18.8%
COc1ccc(NC(=O)N2CCC3(CC2)CCN(C(=O)c2ccco2)CC3)cc1 -28.3%
CC(C)NC(=O)N1CC2(CCN(C(=O)c3ccncc3)CC2)C1 -25.4%
O=C(Nc1ccccc1)N1CCC2(CC1)CCN(C(=O)c1cnccn1)CC2 12.7%
COc1ccccc1CNc1ccnc(-c2cccc(C#N)c2)n1 -24.8% [at 2.29 µM]
N[C@@H]1[C@@H]2[C@@H]3C[C@H]4N(CC[C@@]14C(=O)C(=O)O)CC3=CCO[C@@H]2CC(=O)O 5.63% [at 11.4 µM]
NC(=O)/C(=N\OC(=O)c1ccco1)c1nc(-c2ccc(Br)cc2)cs1 58.2%
Cc1ccc(OCC(=O)NNC(=O)CCC(=O)Nc2ccc(C)cc2C)cc1 33.9%
CCN(CC)CCCCCCCCOC(=O)c1cc(OC)c(OC)c(OC)c1 -12.6%
CNC(=S)Nc1ccc2nc(C)c(C)nc2c1 -19.6%
CN(C)c1cc(=O)n2c(n1)SCCC2 -4.22%
O=c1c(-c2ccc(Cl)cc2)nc2cncnc2n1Cc1ccccc1Cl -22.7%
COc1ccccc1OCc1ccc(C(=O)N(C)C)o1 -18%

AC50, active:
COc1ccccc1CCn1c(=O)c(-c2ccccc2)nc2cncnc21 5.01 µM
COc1cccc([C@@H]2Oc3ccc(Br)cc3C(=O)[C@H]2O)c1 2.51 µM
CCOC(=O)CSC1=C(C#N)C(c2sccc2C)CC(=O)N1 (centres undefined) 12.6 µM
CCc1ccc(-c2csc(NC(=O)C3CCCO3)c2C(=O)OC(C)C)cc1 (centres undefined) 4.47 µM
CCCC[C@@H]1C[C@H]1C(NC(=O)c1ccccc1)c1ccccc1C(F)(F)F (some centres undefined) 1.26 µM
CC(C)C(=O)NCCc1nc2ccccc2n1CCCOc1ccc(Cl)cc1 3.16 µM
O=C(Cn1c(=O)n(Cc2ccco2)c(=O)c2c3c(sc21)CCCCC3)c1ccccc1 2.51 µM
CC(=O)c1c(C(C)=O)c(C)n(NC(=O)c2ccncc2)c1C 1.58 µM
O=c1cc(N2CCC(Cc3ccccc3)CC2)[nH]c(=O)n1C1CCCCC1 12.6 µM
CCCCOc1ccc(S(=O)(=O)Nc2cccnc2)cc1 1.26 µM
C=CCn1c(SCC(=O)N2CCc3ccccc3C2)nc2ccccc2c1=O 0.2 µM
O=C(Nc1nc(-c2ccccc2)cs1)c1cccc([N+](=O)[O-])c1 7.08 µM
Cc1nn(C(C)C(=O)N2CCc3ccccc32)c(C)c1[N+](=O)[O-] (centres undefined) 11.2 µM
COc1ccccc1NC(=O)CN1CCN(c2ccccc2F)CC1 5.01 µM
Cc1cc(NC(=O)CSc2nc3ccccc3c(=O)n2CCCC(=O)NCc2ccco2)n[nH]1 4.47 µM
C/C(=N\n1nnnc1Nc1ccccc1)c1ccc(N)cc1 11.2 µM
CC(=O)c1c(O)c(C)c(-c2ccccc2)n(-c2ccccc2)c1=O 14.1 µM
CC(=O)c1cccc(NC(=O)/C(=C\c2ccco2)NC(=O)c2cccs2)c1 8.91 µM
COc1ccc(S(=O)(=O)N/N=C(/C)c2cccc(NC(=O)c3ccccc3Cl)c2)cc1 0.2 µM
CCCNC(=S)Nc1ccc(Br)cc1 14.1 µM
O=c1[nH]c2[nH]c(=S)[nH]c(=S)c2[nH]1 1.26 µM
O=Nc1c(O)n(Cc2cccc(Cl)c2)c2ccccc12 2.51 µM
COc1ccc(Oc2nc3ccccc3nc2C(F)(F)F)cc1 7.94 µM
Nc1cc(-c2nn[nH]n2)ccc1F 12.6 µM
C=CCNS(=O)(=O)c1cccc2cc(C(=O)O)c(O)cc12 2.82 µM
Cc1ccc(C)c(NC(=S)N(CCc2nc3cc(C)c(C)cc3[nH]2)Cc2cccnc2)c1 3.98 µM
CCCNC(=O)OC[C@H]1O[C@@H](CCO/N=C\[C@@H](NS(=O)(=O)c2ccc(C)cc2)[C@H](C)/C=C\CC(=O)OC)C=C[C@@H]1Oc1ccc(OC)cc1 3.98 µM
Cc1ccc2nc(NC(=O)CSc3nc4c(c(=O)n3C)SC(C)C4)sc2c1 (centres undefined) 1.78 µM
OC(COCc1ccccc1)Cn1cnc2ccccc21 (centres undefined) 12.6 µM
Cc1ccc(C(=O)NCCNc2ccc(Cl)cc2[N+](=O)[O-])o1 10 µM
COC(=O)C1CCN(CC(=O)Nc2sc3c(c2C#N)CCC3)CC1 5.62 µM
CCC(C(=O)Nc1cccc(C(F)(F)F)c1)c1ccccc1 (centres undefined) 2.82 µM

AC50, inactive:
c1ccc(CN(CC2=NCCN2)c2ccccc2)cc1

AC50, 12.6 µM (active) and inactive:
N[C@@H](C(=O)O)c1ccc(C(=O)O)c(C(=O)O)c1
